Each structure is given as a SMILES string. Values joined by “and” are separate entries in the source; they are usually repeats but may differ in a detail not shown here. Identical values can stand only once. Results filed as inconclusive are left out. Where a structure was tested more than once in an assay, its records may differ in their call. Active and inactive are the calls of the source. Unless noted, calls follow the shape of the dose curve; as a rule, active = well fitted curve in the direction sought with a large enough effect in the repeat runs; inconclusive = weak or mixed curves; inactive = no such curve, though single readings can be large; an effect the other way counts as inactive or inconclusive.

In assay [1] the target is Thyrotropin receptor (Homo sapiens) (UniProt P16473). In words: qHTS assay to identify small molecule antagonists of the thyroid stimulating hormone receptor (TSHR) signaling pathway (AID 1259385; calls by dose curve; also: nearly all actives have a fitted effect of over 20% in size). The procedure, abridged:
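Antagonist mode: compound-treated TSHR-expressing HEK293 cells were stimulated with 1.5 ng/mL TSH (final) in presence of Ro20-1724 for 30 min at RT. HTRF cAMP detection after 1 h; each compound tested at 15 concentrations, triplicate.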
(In general: qHTS replaces the single test concentration by a dilution series.)

The nature of assay [2]: qHTS assay to identify small molecule agonists of the estrogen receptor alpha (ER-alpha) signaling pathway in the presence of an antagonist - cell viability counter screen (AID 1259386).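 Also: series mostly up to about 92 µM; cells exposed to compounds for 22 h at 37 °C before the viability read; nearly all actives have a fitted effect of over 30% in size.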 In short, it runs like this:
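The test measures whether compounds kill ER-alpha reporter cells (VM7Luc4E2) under antagonist co-treatment (ICI-182,780, 10.0nM). Fluorescence from CellTiter-Fluor is read after a 22hr exposure.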

The target in assay [3] is Progesterone receptor (Homo sapiens) (UniProt P06401). In words: qHTS assay to identify small molecule agonists of the progesterone receptor (PR) signaling pathway (AID 1346784; calls by dose curve; also: nearly all actives have a fitted effect of over 30% in size; also: potency is read from the fitted curve at half-maximal effect). The procedure, abridged: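 Using charcoal-stripped serum (2%) to limit endogenous steroids, PR-UAS-bla HEK 293T cells received compounds for 16 hr at 37C after 6 hr plating; beta-lactamase FRET fluorescence was recorded following 2 hr substrate loading at room temperature.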

Assay [4] has the same target. In words: qHTS assay to identify small molecule antagonists of the progesterone receptor (PR) signaling pathway (AID 1346795; active = well fitted inhibition curve with a large enough effect in the signal ratio in the repeat runs, not every such curve was filed as active; the % refers to the signal ratio; also: potency is read from the fitted curve at half-maximal effect). The procedure, abridged:
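Inhibition of R5020-induced (1 nM final) beta-lactamase reporter signal in PR-UAS-bla HEK293T cells was scored by FRET fluorescence after overnight (16 hr) compound treatment.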

Assay [5] can be described thus: qHTS assay to identify small molecule agonists of the progesterone receptor (PR) signaling pathway - cell viability counter screen (AID 1346799; calls by dose curve; also: nearly all actives have a fitted effect of over 45% in size; also: potency is read from the fitted curve at half-maximal effect). In short, it runs like this:
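Cytotoxicity in PR-bla HEK293T cells: 16 h compound, 37C; CellTiter-Glo added post-FRET read; luminescence after 30 min RT.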

Assay [6] can be described thus: qHTS assay to identify small molecule antagonists of the TGF-beta/Smad signaling pathway - cell viability counter screen (AID 1346824). Also: nearly all actives have a fitted effect of over 50% in size. The procedure, abridged: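 Cytotoxicity counter-screen run in the same wells as the beta-lactamase Smad reporter read: CellTiter-Glo luminescence after 30 min at room temperature. HEK 293T SBE-bla cells had 5 hr compound exposure at 37 C with TGF-beta1 (0.25 ng/mL stock).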

Assay [7] is described as follows: qHTS assay to identify small molecule agonists of the TGF-beta/Smad signaling pathway (AID 1346859; active = well fitted activation curve with a large enough effect in the signal ratio in the repeat runs, not every such curve was filed as active; the % refers to the signal ratio; also: series mostly up to about 77 µM). The procedure, abridged: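 Stable Smad binding element-beta-lactamase HEK 293T cells; 5 hr compound exposure at 37 C under 5% CO2; 2 hr room-temperature substrate step; fluorescence excited at 405 nm, collected at 460 nm and 530 nm.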
Assay [8] addresses Thyrotropin-releasing hormone receptor (Homo sapiens) (UniProt P34981). In words: qHTS assay to identify small molecule antagonists of the thyrotropin-releasing hormone receptor (TRHR) signaling pathway (AID 1346877; active = well fitted inhibition curve with a large enough effect in the repeat runs, not every such curve was filed as active; also: series mostly up to about 51 µM). In short, it runs like this:
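Overnight-plated (18 h, 37 °C) HEK293 cells expressing TRHR were dye-loaded 2 h, treated with compound, then stimulated with TRH at 1 nM final. Fluorescence intensity was captured every second for 3 min.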

The target is the same in assay [9]. In words: qHTS assay to identify small molecule agonists of the thyrotropin-releasing hormone receptor (TRHR) signaling pathway (AID 1346891; calls by dose curve;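 also: HEK293 cells expressing TRHR with calcium dye readout; series mostly up to about 58 µM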). The procedure, abridged:
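In 1536-format, 1500 TRHR-Hek293 cells per well grew 18 h, took up calcium dye for 2 h at 37 °C, received compound, and were read kinetically; 15-point titrations, triplicates.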

The nature of assay [10]: Human pregnane X receptor (PXR) small molecule agonists, qHTS cell viability counter screen (AID 1346977). Also: nearly all actives have a fitted effect of over 50% in size. In short, it runs like this:
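Readout is CellTiter-Fluor fluorescence from PXR-Luc HepG2 cells. Plated cells rested 5hr, then were treated with compounds for 24hr at 37C and 5% CO2, with reagent present during the last hour.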

A short description of assay [11]: Caspase-3/7 induction in HepG2 cells by small molecules, qHTS assay (AID 1346978). Also: nearly all actives have a fitted effect of over 15% in size. In short, it runs like this:
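Caspase-3/7 induction was measured by Caspase-Glo 3/7 luminescence (30 min, room temperature) after a 17 hr compound exposure of wild-type HepG2 cells seeded at 2,000 per well and pre-incubated 5 hr.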

A short description of assay [12]: Caspase-3/7 induction in CHO-K1 cells by small molecules, qHTS assay (AID 1346980). Also: nearly all actives have a fitted effect of over 15% in size. In short, it runs like this: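 Luminescent Caspase-Glo 3/7 read (30min, room temperature) quantified apoptosis induction. Cells were wild-type CHO-K1, treated with compound for 17hr at 37 C and 5% CO2.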
Assay [13] in a line: Caspase-3/7 induction in HepG2 cells by small molecules, qHTS cell viability counter screen (AID 1346981). Also: series mostly up to about 92 µM; nearly all actives have a fitted effect of over 30% in size. In short, it runs like this: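 Treatment of HepG2 cells with DMSO-delivered compounds ran 16 hr at 37 C following a 5-hr pre-incubation of 2,000 cells/well. CellTiter-Fluor fluorescence, read after 1 hr, served as the viability measure in a qHTS format.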
In assay [14] the target is Nuclear receptor subfamily 1 group I member 2 (Homo sapiens) (UniProt O75469). In words: Human pregnane X receptor (PXR) small molecule agonists, qHTS assay (AID 1346982). Also: nearly all actives have a fitted effect of over 35% in size. Also: potency is read from the fitted curve at half-maximal effect. In short, it runs like this:
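Stable HepG2 line reporting PXR-mediated CYP3A4 expression via luciferase. Treatment: 24 hr with compounds in DMSO at 37 C. Detection: ONE-Glo luminescence.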

Assay [15] addresses Nuclear receptor subfamily 1 group I member 2 (Rattus norvegicus) (UniProt Q9R1A7). In words: Rat pregnane X receptor (rPXR) activation by small molecules, qHTS assay (AID 1346983). Also: nearly all actives have a fitted effect of over 20% in size. Conditions: rPXR luciferase reporter cells, One-Glo luminescence, 24 h; max activation: stronger effect = higher value. The procedure, abridged: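 Luminescent readout (One-Glo luciferase, 30 min room temperature) followed 24 hr compound treatment at 37 C of rPXR cells plated 2,000 per well and preincubated 5hr; qHTS format with compounds delivered in DMSO.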

Assay [16] has as its target Nuclear receptor subfamily 1 group I member 2 (Homo sapiens) (UniProt O75469). As to the kind of experiment: CYP3A4 induction through human pregnane X receptor (PXR) by small molecules, qHTS assay (AID 1346984). Also: nearly all actives have a fitted effect of over 40% in size. The procedure, abridged:
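After 24 h at 37C with compound, DPX-2 cells (HepG2, co-transfected PXR response element and CYP3A4 promoter-luciferase) got 3uM final P450-Glo Luciferin-IPA for 3 h; One-Glo luminescence followed.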

For assay [17] the target is unchanged. As to the kind of experiment: Human pregnane X receptor (PXR) activation by small molecules, qHTS assay (AID 1346985). Also: nearly all actives have a fitted effect of over 40% in size. The procedure, abridged:
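DPX-2 cells (HepG2 co-transfected with a PXR response element and a CYP3A4-promoter luciferase construct) were seeded at 2,000 per well, rested 5 hr at 37C, then exposed to DMSO-dissolved compounds for 24 hr. Activation was read as luciferase luminescence.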

Assay [18] in a line: qHTS assay to identify small molecule antagonists of the progesterone receptor (PR) signaling pathway - cell viability counter screen (AID 1346798). Also: series mostly up to about 92 µM; nearly all actives have a fitted effect of over 50% in size. The procedure, abridged:
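ATP content as viability readout: CellTiter-Glo luminescence, 30 min room temperature, in PR-UAS-bla HEK293T cells after 16 hr compound/R5020 treatment at 37C and 5% CO2.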

A short description of assay [19]: qHTS assay to identify small molecule agonists of the TGF-beta/Smad signaling pathway - cell viability counter screen (AID 1346829). Also: top concentration of the series differs between compounds; nearly all actives have a fitted effect of over 45% in size. In short, it runs like this:
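Here the cytotoxicity of library compounds is measured in SBE-bla HEK 293T cells treated for 5 hr, using CellTiter-Glo added to wells already read for the beta-lactamase reporter.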

Assay [20] can be described thus: Caspase-3/7 induction in CHO-K1 cells by small molecules, qHTS cell viability counter screen (AID 1346979). Also: nearly all actives have a fitted effect of over 35% in size. Also: potency is read from the fitted curve at half-maximal effect. The procedure, abridged: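 To flag cytotoxic compounds, treated CHO-K1 wild-type cells were given CellTiter-Fluor at 16hr and read fluorescently after 1hr at 37C; the caspase-3/7 luminescence was measured in these same wells.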
% is scaled to controls: 0 for no effect and ±100 for the full control effect.

Sequence of Nuclear receptor subfamily 1 group I member 2 (Homo sapiens) (O75469 whole entry, looked up): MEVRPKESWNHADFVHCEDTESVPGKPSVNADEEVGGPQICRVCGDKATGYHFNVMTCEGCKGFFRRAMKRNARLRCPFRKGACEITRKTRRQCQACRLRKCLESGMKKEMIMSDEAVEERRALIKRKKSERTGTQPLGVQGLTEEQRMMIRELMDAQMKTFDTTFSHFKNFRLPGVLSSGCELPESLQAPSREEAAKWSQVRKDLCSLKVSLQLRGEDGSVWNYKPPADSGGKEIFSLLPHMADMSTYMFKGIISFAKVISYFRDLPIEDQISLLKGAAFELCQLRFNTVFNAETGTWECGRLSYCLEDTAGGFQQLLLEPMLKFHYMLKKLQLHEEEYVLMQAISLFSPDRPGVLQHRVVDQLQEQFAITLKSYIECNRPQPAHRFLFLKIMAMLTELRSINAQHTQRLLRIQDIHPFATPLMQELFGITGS
Sequence of Nuclear receptor subfamily 1 group I member 2 (Rattus norvegicus) (Q9R1A7 whole entry, looked up): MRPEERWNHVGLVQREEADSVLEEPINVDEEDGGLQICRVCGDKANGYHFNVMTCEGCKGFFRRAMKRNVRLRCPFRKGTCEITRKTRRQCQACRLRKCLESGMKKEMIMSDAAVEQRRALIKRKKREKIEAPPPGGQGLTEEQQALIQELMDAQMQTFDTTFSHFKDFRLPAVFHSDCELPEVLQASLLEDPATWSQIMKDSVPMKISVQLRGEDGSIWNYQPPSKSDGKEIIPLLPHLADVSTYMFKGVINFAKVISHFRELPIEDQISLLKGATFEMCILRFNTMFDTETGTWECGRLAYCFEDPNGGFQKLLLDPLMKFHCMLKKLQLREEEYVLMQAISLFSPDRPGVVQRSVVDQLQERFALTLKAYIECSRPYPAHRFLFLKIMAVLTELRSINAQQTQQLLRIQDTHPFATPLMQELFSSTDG
Sequence of Progesterone receptor (Homo sapiens) (P06401 whole entry, looked up): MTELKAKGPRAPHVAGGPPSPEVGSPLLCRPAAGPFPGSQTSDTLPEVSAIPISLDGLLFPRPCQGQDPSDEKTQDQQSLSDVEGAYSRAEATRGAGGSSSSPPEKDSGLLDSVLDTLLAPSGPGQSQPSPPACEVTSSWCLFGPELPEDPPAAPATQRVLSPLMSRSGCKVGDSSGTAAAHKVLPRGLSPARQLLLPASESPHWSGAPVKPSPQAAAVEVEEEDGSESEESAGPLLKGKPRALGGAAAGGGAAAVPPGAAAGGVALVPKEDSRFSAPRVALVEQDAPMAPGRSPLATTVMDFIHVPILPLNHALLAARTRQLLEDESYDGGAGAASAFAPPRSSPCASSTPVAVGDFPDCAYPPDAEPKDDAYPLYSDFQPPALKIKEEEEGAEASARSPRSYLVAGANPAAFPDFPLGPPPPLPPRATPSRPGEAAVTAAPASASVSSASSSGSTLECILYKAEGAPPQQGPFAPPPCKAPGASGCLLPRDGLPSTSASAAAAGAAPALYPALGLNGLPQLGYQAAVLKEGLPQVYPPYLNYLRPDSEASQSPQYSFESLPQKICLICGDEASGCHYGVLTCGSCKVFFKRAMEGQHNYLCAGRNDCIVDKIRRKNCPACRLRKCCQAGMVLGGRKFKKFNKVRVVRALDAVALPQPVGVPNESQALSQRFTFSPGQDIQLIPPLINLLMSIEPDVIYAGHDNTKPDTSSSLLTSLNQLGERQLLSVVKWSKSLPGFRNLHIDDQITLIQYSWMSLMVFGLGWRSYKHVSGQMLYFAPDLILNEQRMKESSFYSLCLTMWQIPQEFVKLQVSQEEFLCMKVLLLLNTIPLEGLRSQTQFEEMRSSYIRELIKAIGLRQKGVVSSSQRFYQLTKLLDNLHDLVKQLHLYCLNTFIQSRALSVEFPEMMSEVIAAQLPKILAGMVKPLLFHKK
Sequence of Thyrotropin receptor (Homo sapiens) (P16473 whole entry, looked up): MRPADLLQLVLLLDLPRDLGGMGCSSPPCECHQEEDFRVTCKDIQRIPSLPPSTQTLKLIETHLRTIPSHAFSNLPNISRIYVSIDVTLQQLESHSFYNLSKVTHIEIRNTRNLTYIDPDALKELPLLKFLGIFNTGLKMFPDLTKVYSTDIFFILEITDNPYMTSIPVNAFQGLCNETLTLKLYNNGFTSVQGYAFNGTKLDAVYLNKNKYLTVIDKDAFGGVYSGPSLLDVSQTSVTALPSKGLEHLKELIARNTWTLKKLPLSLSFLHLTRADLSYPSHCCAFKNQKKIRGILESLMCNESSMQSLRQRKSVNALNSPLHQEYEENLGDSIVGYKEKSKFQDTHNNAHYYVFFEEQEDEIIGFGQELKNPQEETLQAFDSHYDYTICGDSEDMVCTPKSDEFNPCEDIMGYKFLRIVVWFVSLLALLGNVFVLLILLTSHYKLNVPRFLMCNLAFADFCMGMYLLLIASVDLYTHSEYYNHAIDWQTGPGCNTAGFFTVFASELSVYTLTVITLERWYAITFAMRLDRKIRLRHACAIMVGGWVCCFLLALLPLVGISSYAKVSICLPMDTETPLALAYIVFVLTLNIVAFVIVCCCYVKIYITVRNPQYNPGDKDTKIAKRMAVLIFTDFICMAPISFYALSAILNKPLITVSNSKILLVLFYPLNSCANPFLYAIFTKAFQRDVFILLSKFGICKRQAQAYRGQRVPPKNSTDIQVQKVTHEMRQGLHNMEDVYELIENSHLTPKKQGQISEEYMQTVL
Sequence of Thyrotropin-releasing hormone receptor (Homo sapiens) (P34981 whole entry, looked up): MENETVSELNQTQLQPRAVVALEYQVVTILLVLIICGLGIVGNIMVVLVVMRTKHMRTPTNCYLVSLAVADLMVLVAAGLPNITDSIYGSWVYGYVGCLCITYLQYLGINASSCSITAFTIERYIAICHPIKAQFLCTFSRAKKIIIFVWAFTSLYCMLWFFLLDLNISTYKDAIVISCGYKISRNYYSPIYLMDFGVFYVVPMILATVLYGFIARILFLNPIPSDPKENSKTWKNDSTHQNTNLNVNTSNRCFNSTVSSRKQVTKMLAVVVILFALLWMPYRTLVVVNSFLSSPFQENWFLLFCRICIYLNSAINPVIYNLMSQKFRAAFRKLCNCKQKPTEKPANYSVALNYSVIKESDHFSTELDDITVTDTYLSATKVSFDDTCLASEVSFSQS

With `O=C(O)Cc1cccc2ccccc12`, the compound was classed as inactive in assay [1], in assay [7], in [8] and in assay [12]. Besides, the Potency entry in [2], in [4], in assay [6], in assay [9], in assay [10] and in assay [11] was “inactive” each time. The Potency result in assay [13], in assay [14], in [16] and in assay [17] was “inactive” each time. The Potency result in [3] was “inactive and 1.37 µM (active)”; in [5], “inactive and 21.7 µM (active)”. Further, in [15], the max activation was -6.88% (inactive).

Consider `COCC(C)N` (stereo unspecified), for which the compound was called inactive in assay [1], in [7] and in assay [8]. For the same compound, the Potency result in [2], in assay [18], in [5], in assay [6], in assay [19] and in [9] was “inactive” throughout. For the same compound, the Potency entry in assay [10], in [11], in assay [20], in assay [13] and in [14] was “inactive” each time.

Consider `NC(=O)N1c2ccccc2C=Cc2ccccc21`, for which the Potency entry in assay [2], in assay [3], in assay [4], in assay [18], in assay [5] and in assay [6] was “inactive” each time. Moreover, the Potency result in assay [19], in assay [9], in [11], in [20] and in assay [13] was “inactive” in each case. For the same compound, the compound was classed as inactive in assay [7], in assay [8] and in [12]. In addition, the Potency in assay [14] is 54.2 µM (active) and inactive.

With `C[C@]12C[C@H](O)[C@H]3[C@@H](CCC4=CC(=O)CC[C@@]43C)[C@@H]1CC[C@@H]2C(=O)CO`, the result in assay [1], in assay [7] and in assay [12] was inactive. Moreover, the Potency result in assay [2], in assay [4], in [18], in assay [6], in assay [11] and in [20] was “inactive” throughout. Moreover, the Potency result in assay [13], in assay [16] and in assay [17] was “inactive” each time. Further, the Potency was 971 nM (active) in assay [3]; 8.65 µM (active) and 38.6 µM (active) in assay [14]. Besides, the max activation in [15] was -5.48% (inactive).

For the compound `O=c1c(-c2ccc(O)cc2)coc2cc(O)cc(O)c12`, the result in [1], in assay [7] and in assay [12] was inactive. Besides, the Potency result in assay [2], in assay [3], in assay [18], in assay [6], in assay [19] and in assay [11] was “inactive” throughout. The Potency result in [13] was “inactive”. Besides, the Potency in [4] is 23.9 µM (active) and 17.2 µM (active) and 13.3 µM (active); in assay [20], 60.1 µM (active) and 48.6 µM (active); in assay [14] it was 47.7 µM (active) and 30.6 µM (active) and 29.8 µM (active).

In the case of `CC(O)COc1ccccc1` (stereo unspecified), the call in assay [1], in assay [7] and in assay [12] was inactive. Also, the Potency entry in assay [2], in assay [3], in assay [4], in [18], in assay [5] and in assay [6] was “inactive” throughout. In addition, the Potency entry in assay [11], in [20], in [13], in [14], in assay [16] and in [17] was “inactive” each time. The max activation in [15] was -1.1% (inactive).

Take `COc1cc2c(c(OC)c1OC)-c1ccc(OC)c(=O)cc1[C@@H](NC(C)=O)CC2`: the Potency entry in assay [2], in [3], in [6], in [19], in [10] and in assay [11] was “inactive” each time. Further, the Potency result in assay [13] was “inactive”. Also, the result in [7] and in assay [12] was inactive. Further, the Potency in assay [20] was 381 nM (active) and 43.3 nM (active) and 298 nM (active); in assay [14], 2.14 µM (active) and 5.4 nM (active).

(Values after PubChem BioAssay (Tox21).)
